# Assay results: PubChem BioAssay AID1159580 (chemical genetic matrix, 2015)
# “And” between values parts separate entries of the source, which are not always exact repeats. Identical values can stand only once. The campaign covered roughly 5,500 compounds. About 2,000 (36%) were called active. Not shown: some 18% with an inconclusive outcome. The list shows a part of the results. A number with no mark means an inactive call. Rule as the data show it: active = normalized growth mostly below about 0.91 (no sharp cut-off); inconclusive = no clear call, values can overlap the other calls; inactive = mostly above about 0.92.
# Assay: chemical genetic growth profiling, strain panel (AID 1159580);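 also: tested at 20 µM; growth read once vehicle control cultures reached saturation at 30 °C; 1 = growth at the plate median or of vehicle wells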
# Settings: S. cerevisiae deletion strains, growth OD
compound,measurement,setting,value
O=C1C=C2C(=CCOC2O)O1 (stereo unspecified),normalized growth,"locus YAL013W, strain DEP1, stronger effect = lower value",0.922
same,normalized growth,"locus YAL021C, strain ccr4, stronger effect = lower value",0.679 (active)
same,normalized growth,"locus YAL026C, strain drs2, stronger effect = lower value",0.644 (active)
same,normalized growth,"locus YAL030W, strain snc1, stronger effect = lower value",0.781 (active)
same,normalized growth,"locus YBL061C, strain skt5, stronger effect = lower value",0.796 (active)
same,normalized growth,"locus YBR009C, strain hhf1, stronger effect = lower value",0.71 (active)
same,normalized growth,"locus YBR021W, strain FUR4, stronger effect = lower value",0.762 (active)
same,normalized growth,"locus YBR023C, strain chs3, stronger effect = lower value",0.784 (active)
same,normalized growth,"locus YBR171W, strain sec66, stronger effect = lower value",0.672 (active)
same,normalized growth,"locus YBR229C, strain ROT2, stronger effect = lower value",0.991
same,normalized growth,"locus YBR231C, strain swc5, stronger effect = lower value",0.73 (active)
same,normalized growth,"locus YBR279W, strain paf1, stronger effect = lower value",0.78 (active)
same,normalized growth,"locus YCL011C, strain gbp2, stronger effect = lower value",0.759 (active)
same,normalized growth,"locus YCL016C, strain dcc1, stronger effect = lower value",0.73 (active)
same,normalized growth,"locus YCL029C, strain bik1, stronger effect = lower value",0.913
same,normalized growth,"locus YCL069W, strain vba3, stronger effect = lower value",0.752 (active)
same,normalized growth,"locus YCR088W, strain abp1, stronger effect = lower value",0.792 (active)
same,normalized growth,"locus YDL005C, strain med2, stronger effect = lower value",0.881 (active)
same,normalized growth,"locus YDL035C, strain GPR1, stronger effect = lower value",0.776 (active)
same,normalized growth,"locus YDL040C, strain nat1, stronger effect = lower value",0.887 (active)
same,normalized growth,"locus YDL074C, strain BRE1, stronger effect = lower value",0.678 (active)
same,normalized growth,"locus YDL101C, strain DUN1, stronger effect = lower value",0.851 (active)
same,normalized growth,"locus YDL134C, strain PPH21, stronger effect = lower value",0.9
same,normalized growth,"locus YDL185W, strain tfp1, stronger effect = lower value",0.789 (active)
same,normalized growth,"locus YDL192W, strain arf1, stronger effect = lower value",0.789 (active)
same,normalized growth,"locus YDR001C, strain nth1, stronger effect = lower value",0.846 (active)
same,normalized growth,"locus YDR069C, strain doa4, stronger effect = lower value",0.652 (active)
same,normalized growth,"locus YDR101C, strain arx1, stronger effect = lower value",0.8 (active)
same,normalized growth,"locus YDR137W, strain rgp1, stronger effect = lower value",0.335 (active)
same,normalized growth,"locus YDR150W, strain NUM1, stronger effect = lower value",0.831 (active)
same,normalized growth,"locus YDR159W, strain sac3, stronger effect = lower value",0.847 (active)
same,normalized growth,"locus YDR162C, strain NBP2, stronger effect = lower value",0.258 (active)
same,normalized growth,"locus YDR195W, strain ref2",0.927
same,normalized growth,"locus YDR297W, strain sur2, stronger effect = lower value",0.797 (active)
same,normalized growth,"locus YDR318W, strain mcm21, stronger effect = lower value",0.793 (active)
same,normalized growth,"locus YDR334W, strain swr1, stronger effect = lower value",0.845 (active)
same,normalized growth,"locus YDR335W, strain msn5, stronger effect = lower value",0.698 (active)
same,normalized growth,"locus YDR388W, stronger effect = lower value",0.864 (active)
same,normalized growth,"locus YDR392W, strain spt3, stronger effect = lower value",0.555 (active)
same,normalized growth,"locus YDR502C, strain sam2, stronger effect = lower value",0.763 (active)
same,normalized growth,"locus YEL003W, strain gim4, stronger effect = lower value",0.659 (active)
same,normalized growth,"locus YEL037C, strain rad23, stronger effect = lower value",0.82 (active)
same,normalized growth,"locus YEL061C, strain CIN8 (second series), stronger effect = lower value",0.759 (active)
same,normalized growth,"locus YEL061C, strain CIN8, stronger effect = lower value",0.848 (active)
same,normalized growth,"locus YER015W, strain faa2, stronger effect = lower value",0.635 (active)
same,normalized growth,"locus YER016W, strain bim1, stronger effect = lower value",0.833 (active)
same,normalized growth,"locus YER110C, stronger effect = lower value",0.597 (active)
same,normalized growth,"locus YER111C, strain swi4, stronger effect = lower value",0.938
same,normalized growth,"locus YER155C, strain BEM2 (second series), stronger effect = lower value",0.303 (active)
same,normalized growth,"locus YER155C, strain BEM2, stronger effect = lower value",0.962
same,normalized growth,"locus YER167W, strain BCK2, stronger effect = lower value",0.795 (active)
same,normalized growth,"locus YFR010W, strain ubp6, stronger effect = lower value",0.613 (active)
same,normalized growth,"locus YGL078C, strain dbp3, stronger effect = lower value",0.869 (active)
same,normalized growth,"locus YGL086W, strain mad1, stronger effect = lower value",0.806 (active)
same,normalized growth,"locus YGL167C, strain pmr1, stronger effect = lower value",0.846 (active)
same,normalized growth,"locus YGL173C, strain kem1, stronger effect = lower value",0.707 (active)
same,normalized growth,"locus YGL227W, strain vid30, stronger effect = lower value",0.843 (active)
same,normalized growth,"locus YGL240W, strain doc1, stronger effect = lower value",0.487 (active)
same,normalized growth,"locus YGL248W, strain PDE1, stronger effect = lower value",0.883 (active)
same,normalized growth,"locus YGL253W, strain hxk2, stronger effect = lower value",0.657 (active)
same,normalized growth,"locus YGR078C, strain PAC10, stronger effect = lower value",0.702 (active)
same,normalized growth,"locus YGR135W, strain pre9, stronger effect = lower value",0.784 (active)
same,normalized growth,"locus YGR229C, strain SMI1, stronger effect = lower value",0.366 (active)
same,normalized growth,"locus YGR252W, strain gcn5, stronger effect = lower value",0.462 (active)
same,normalized growth,"locus YHR013C, strain ard1, stronger effect = lower value",0.589 (active)
same,normalized growth,"locus YHR027C, strain rpn1, stronger effect = lower value",0.71 (active)
same,normalized growth,"locus YHR030C, strain SLT2, stronger effect = lower value",0.9 (active) and 0.845 (active)
same,normalized growth,"locus YHR079C, strain IRE1 (second series), stronger effect = lower value",0.858 (active)
same,normalized growth,"locus YHR079C, strain IRE1, stronger effect = lower value",0.84 (active)
same,normalized growth,"locus YHR094C, strain hxt1, stronger effect = lower value",0.948
same,normalized growth,"locus YHR129C, strain ARP1, stronger effect = lower value",0.855 (active)
same,normalized growth,"locus YHR142W, strain chs7, stronger effect = lower value",0.684 (active)
same,normalized growth,"locus YHR200W, strain rpn10, stronger effect = lower value",0.91 (active)
same,normalized growth,"locus YIL066C, strain RNR3, stronger effect = lower value",0.776 (active)
same,normalized growth,"locus YIL073C, strain SPO22, stronger effect = lower value",0.5 (active)
same,normalized growth,"locus YIL125W, strain kgd1, stronger effect = lower value",0.886 (active)
same,normalized growth,"locus YIR030C, strain dcg1, stronger effect = lower value",0.911 (active)
same,normalized growth,"locus YJL092W, strain hpr5, stronger effect = lower value",0.744 (active)
same,normalized growth,"locus YJL095W, strain BCK1 (second series), stronger effect = lower value",0.833 (active)
same,normalized growth,"locus YJL095W, strain BCK1, stronger effect = lower value",0.795 (active) and 0.859 (active)
same,normalized growth,"locus YJL115W, strain asf1, stronger effect = lower value",0.961
same,normalized growth,"locus YJL129C, strain trk1, stronger effect = lower value",0.769 (active)
same,normalized growth,"locus YJL134W, strain LCB3, stronger effect = lower value",0.961
same,normalized growth,"locus YJL154C, strain vps35, stronger effect = lower value",0.859 (active)
same,normalized growth,"locus YJL164C, strain tpk1, stronger effect = lower value",0.757 (active)
same,normalized growth,"locus YJL166W, strain qcr8, stronger effect = lower value",0.667 (active)
same,normalized growth,"locus YJL168C, strain set2, stronger effect = lower value",0.939
same,normalized growth,"locus YJL187C, strain SWE1 (second series), stronger effect = lower value",0.829 (active)
same,normalized growth,"locus YJR043C, strain POL32, stronger effect = lower value",0.882
same,normalized growth,"locus YJR066W, strain TOR1, stronger effect = lower value",0.831
same,normalized growth,"locus YJR075W, strain HOC1, stronger effect = lower value",0.805 (active)
